Activity calls are given as the source filed them. Calls follow the shape of the full dose curve.
Assay: Platelet Aggregation Secondary Assay for Inhibitors of Platelet Integrin alphallb-beta3
Settings: platelet-rich plasma, ADP-induced aggregation, absorbance 563 nm
Description: NIH Molecular Libraries Probe Production Network [MLPCN] NIH Chemical Genomics Center [NCGC] MLPCN Grant: 1 R03 MH083257-01 Assay Provider: Barry Coller, Rockefeller University NCGC Assay Overview: The alphaIIbbeta3 receptor plays a vital role in hemostasis and thrombosis, where receptor deficiency causes the hemorrhagic disorder, Glanzmann thrombasthenia, and uncontrolled receptor activation causes thrombosis and blood vessel occlusion. Small molecule inhibitors of alphaIIbbeta3, tirofiban and eptifibatide, have undesirable side effects thought to arise from conformational changes in alphaIIbbeta3. These changes transiently activate the receptor to cause spontaneous platelet aggregation and thrombus formation. […] This secondary assay measures platelet aggregation (Blue et al., 2008). Platelets are induced to aggregate and aggregation is tracked by the change in absorbance over time. Inhibitors of alphaIIbbeta3 block platelet aggregation and decrease the rate of change in absorbance.
NCGC Assay Protocol Summary: Untreated 96-well polystyrene plates (Nunc, Rochester, NY) were blocked for at least 1 hour with HBMT (138 mM NaCl, 12 mM NaHCO3, 10 mM HEPES, 2.7 mM KCl, 0.4 mM NaH2PO4, 0.1% glucose, 0.35% BSA, pH 7.4). Compounds (33 uL in HBMT) and citrated platelet-rich plasma (67 uL) were added to the wells. After plates equilibrated at 37 C in the plate reader (SpectraMax; Molecular Devices, Sunnyvale, CA) for 10 minutes, aggregation was initiated by adding ADP (5 uM final concentration; Chrono-Log Corp, Havertown, PA). Absorbance (Abs) was measured at 563 nm every 10 seconds with 3 seconds of shaking between determinations for 8 minutes. Reference Blue R, Murcia M, Karan C, Jirouskova M, and Coller BS. Application of high-throughput screening to identify a novel alphaIIb-specific small- molecule inhibitor of alphaIIbbeta3-mediated platelet interaction with fibrinogen. Blood. 2008, 111(3):1248-56

| Structure (SMILES) | outcome | Potency |
| --- | --- | --- |
| O=C(O)c1cc(-c2cccc(-c3nn4c(=O)cc(N5CCNCC5)nc4s3)c2)cs1 | inactive | – |
| Nc1ccc(-c2cccc(-c3nn4c(=O)cc(N5CCNCC5)nc4s3)c2)cc1 | – | 1.9 µM (active) |
| CCc1nn2c(=O)cc(-c3ccncc3)nc2s1 | inactive | – |
| NCCC(=O)Nc1cccc(-c2nn3c(=O)cc(N4CCNCC4)nc3s2)c1 | – | 1.6 µM (active) |
| O=C(Nc1cccc(-c2nn3c(=O)cc(N4CCNCC4)nc3s2)c1)C1CCNCC1 | – | 8.6 µM (active) |
| O=C(Nc1cccc(-c2nn3c(=O)cc(N4CCNCC4)nc3s2)c1)c1ccon1 | inactive | – |
| Nc1ncc(-c2cccc(-c3nn4c(=O)cc(N5CCNCC5)nc4s3)c2)cn1 | – | 10.1 µM (active) |
| C[C@@H](N)C(=O)Nc1cccc(-c2nn3c(=O)cc(N4CCNCC4)nc3s2)c1 | – | 5.9 µM (active) |
| O=C(Nc1cccc(-c2nn3c(=O)cc(N4CCNCC4)nc3s2)c1)c1ccncc1 | – | 1.5 µM (active) |
| O=C(O)c1ccc(-c2cccc(-c3nn4c(=O)cc(N5CCNCC5)nc4s3)c2)cc1 | – | 11.4 µM (active) |
| O=c1cc(N2CCNCC2)nc2sc(-c3cccc(-c4ccnc(F)c4)c3)nn12 | – | 8.4 µM (active) |
| Cc1noc(C)c1-c1cccc(-c2nn3c(=O)cc(N4CCNCC4)nc3s2)c1 | inactive | – |
| NC(=O)c1ccc(-c2cccc(-c3nn4c(=O)cc(N5CCNCC5)nc4s3)c2)cc1 | – | 1.6 µM (active) |
| O=c1cc(N2CCNCC2)nc2sc(-c3ccncc3)nn12 | – | 3.1 µM (active) |
| NCC(=O)Nc1cccc(-c2nn3c(=O)cc(N4CCNCC4)nc3s2)c1 | – | 0.163 µM (active) |
| O=c1cc(N2CCNCC2)nc2sc(-c3cccc(-c4ccncc4)c3)nn12 | – | 8 µM (active) |
| COCc1nn2c(=O)cc(N3CCNCC3)nc2s1 | inactive | – |
| CC(C)(C)c1nn2c(=O)cc(N3CCNCC3)nc2s1 | inactive | – |
| CNCC(=O)Nc1cccc(-c2nn3c(=O)cc(N4CCNCC4)nc3s2)c1 | inactive | – |
| CCc1nn2c(=O)cc(NC3CNC3)nc2s1 | inactive | – |
| O=C(O)c1cccc(-c2cccc(-c3nn4c(=O)cc(N5CCNCC5)nc4s3)c2)c1 | inactive | – |
| O=C(O)CNc1cccc(-c2nn3c(=O)cc(N4CCNCC4)nc3s2)c1 | – | 12.7 µM (active) |
| O=c1cc(N2CCNCC2)nc2sc(Cc3ccccc3)nn12 | – | 13.9 µM (active) |
| CCc1nn2c(=O)cc(N3C(C)CNCC3C)nc2s1 (stereo unspecified) | inactive | – |
| C[C@H](N)C(=O)Nc1cccc(-c2nn3c(=O)cc(N4CCNCC4)nc3s2)c1 | – | 0.916 µM (active) |
| O=C(O)c1ccc(-c2nn3c(=O)cc(N4CCNCC4)nc3s2)cc1 | – | 5.4 µM (active) |
